# Only a selection was taken, and hits are over-represented in it overall.
# Anesthetic bind: candidate novel general anesthetic via apoferritin binding. actives 0.074% (n = 350,000). Potency, µM (highest dose often 77.5 µM), hits mostly inhibitors. apoferritin/1-aminoanthracene competitive binding, fluorescence. P02791; further: nearly all actives have a fitted effect of over 20% in size
#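 Concentration-response curves derived by four-parameter Hill fitting of normalized fluorescence, where compounds displaced 1-AMA from 10 uM horse apoferritin following a brief 10 min room-temperature incubation; propofol titration acted as positive control.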
# CBFb RUNX1 block: CBF-beta/RUNX1 interaction disruption; AlphaScreen CBFb-His/RUNX1-biotin binding, biochemical; Q01196+Q13951; Potency, µM (series often up to 59.8 µM), hits mostly inhibitors; AID 1477; 230,000 tested, under 10 active
#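 AlphaScreen proximity signal reports loss of binding between His-tagged CBF-beta and biotin-labelled RUNX1, each at 30 nM. Proteins are pre-associated for 20 minutes, compounds added for 15 minutes, then beads for 90 minutes, all at ambient temperature.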
# ClpP mod: qHTS Assay for Activators of ClpP | ATP-dependent Clp protease proteolytic subunit (Bacillus subtilis (strain 168)), P80244 | purified B. subtilis ClpP, FRET peptide cleavage, 20 min | Potency, µM (doses to about 57.5 µM) | actives 1.9% (n = 340,000); active means well fitted falling curve with a large enough effect; inconclusive means small, poorly fitted or top-dose-only effect; inactive means no such curve, though single readings can be large or run the other way; further: the source files actives as falling curves though it sought activators and does not explain the sign; nearly all actives have a fitted effect of over 65% in size
#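 Purified B. subtilis ClpP, 10 microg/mL final in Tris/HCl pH8 with KCl, BSA, glycerol and Tween-20, cleaved an Abz/nitrotyrosine-quenched decapeptide. Fluorescence (ex 320, em 430) was read at 0 and 20 min at room temperature. Delta was normalized to 5.8 microM ADEP and DMSO/no-enzyme controls.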
# Integrin act MD: integrin-mediated muscular dystrophy alleviation activation. alpha7betagal myoblasts, beta-gal FDG fluorescence, 48 h. Potency, µM (highest dose often 38.3 µM), hits mostly activators. actives 0.064% (n = 350,000); further: nearly all actives have a fitted effect of over 60% in size
#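 Alpha7betagal+/- myoblasts (passage 13) were plated 16-24 hr, then exposed to compounds (1:260 dilution of DMSO stock) for 48 hours at 37C. After MPER lysis, β-galactosidase reporter activity was read as FDG fluorescence (ex 480/em 540) after 30 minutes.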
# Glioma ERSR ind: inducers of ER stress response in human glioma cells; Potency, µM, usual class: activators; U87-MG GRP78 promoter luciferase reporter, 16 h; AID 602332; actives 0.02% (n = 420,000); further: series mostly up to about 76 µM; nearly all actives have a fitted effect of over 35% in size
#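 Stably transfected U87-MG human glioma cells carrying a GRP78-based luminescent sensor were seeded at 1000 cells/well, pin-dosed with compounds and incubated 16 h. Luciferase reagent was then added, and end-point luminescence was read after 10 min at room temperature.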
# N370S GC mod: N370S glucocerebrosidase modulation, Gaucher chaperone candidate | P04062 | N370S GC spleen homogenate, 4MU-glucoside fluorescence | Potency, µM (highest dose often 59.4 µM), usual class: inhibitors | actives 0.092% (n = 330,000) | AID 2101
# A number is an active result; - = inactive; ? = inconclusive; . = no result given. Unless noted, the call rests on the fitted dose curve; in most records, active means well fitted curve in the direction sought with a large enough effect; inconclusive means small, poorly fitted or top-dose-only effect, or another doubt; inactive means no such curve, though single readings can be large; an effect the other way counts as inactive or inconclusive.
SMILES,Anesthetic bind,CBFb RUNX1 block,ClpP mod,Integrin act MD,Glioma ERSR ind,N370S GC mod
Cc1cccc(NC(=O)CCC(=O)c2cccs2)n1,.,.,3.5µM,-,-,-
C=CCn1c(=N)n(CC(=O)OCC)c2ccccc21,-,-,25µM,-,-,-
O=C(C[n+]1ccc2ccccc2c1)c1ccc(F)cc1,.,.,-,.,-,.
CCNc1ccc(S(=O)(=O)N(C)C)cc1NCC(=O)Nc1ccc(Br)cc1F,-,?,-,-,-,-
CNC(=O)/C(=C\c1cccc(Oc2ccccc2)c1)NC(=O)c1ccccc1,-,-,-,11.2µM,-,-
C[C@H](c1ccccc1)N1C[C@@H](COCc2ccccc2)Oc2cc(N3CCC[C@H]3CO)ccc2S1(=O)=O,.,.,-,.,.,.
O=C(C[n+]1cc(Br)cc2ccccc21)c1ccc(O)c(O)c1,.,.,-,.,-,.
CCCCCCc1cc2cc(S(=O)(=O)c3ccc(F)cc3)c(=O)oc2cc1O,-,-,28µM,-,-,-
O=C1OC2C(O)C(O)OC2C1O (stereo not drawn),.,.,.,.,-,.
CCCCNc1nnc(SCC(=O)c2c(N)n(CCC)c(=O)[nH]c2=O)s1,.,.,-,4µM,-,.
Cc1ccccc1CS(=O)(=O)CCC(=O)N1CCN(c2ccc(N3CCOCC3)nn2)CC1,-,-,22µM,-,-,-
CC1(C)Cc2c(C#N)c(N)n(-c3ccccc3)c(=O)c2CO1,-,-,-,-,-,-
COc1cc(-c2cc(-c3nnco3)c3ccccc3n2)cc(OC)c1OC,-,-,13µM,-,-,-
Cc1csc(NC(=O)c2ccccc2O)n1,-,-,28µM,-,-,-
Cc1ccc(SCC(=O)Nc2ccc(-c3nc4ccccc4[nH]3)cc2)cc1,-,-,25µM,-,-,-
COC(=O)C1CCN(Cc2ccc3c(c2)CN(C(=O)c2ccc4nc(C)c(C)nc4c2)CCO3)CC1,.,.,.,.,-,.
CCOC(=O)c1[nH]c2ccc(OC)cc2c1NC(C)=O,-,-,25µM,-,-,-
CC(=O)N1CC(=O)N=C1SCC(=O)Nc1nc(C)c(-c2ccccc2)s1,-,-,20µM,-,?,-
O=C(Nc1cccnc1)c1sc(Nc2ccccc2F)nc1-c1ccccc1,-,-,17.8µM,-,-,-
CCCCN(C)CCNC(=O)c1cc2c(-c3ccccc3F)nn(C)c2s1,-,.,25µM,-,-,?
C#CCOCCOCCOCCNc1nc(N2CCOCC2)nc(N2CCN(C(=O)CCCCCCCCCCNC(=O)[C@@H]([C@H](C)CC)n3cc(CCCCCN)nn3)CC2)n1,.,.,-,-,-,-
CCCC[C@@H](CC)COC(=O)C[C@H](C(=O)OC[C@H](CC)CCCC)S(=O)(=O)O,.,.,.,.,-,.
COc1ccc(/C=N/NC(=O)c2ccccc2OC)cc1COc1ccc(C)cc1,-,.,25.1µM,-,-,-
COc1cc2c(cc1OC)/C(=C/c1ccc(N(C)C)cc1)C=C2,.,.,-,.,-,.
CCc1ccc(-n2c(CCC(=O)O)ccc2-c2cccs2)cc1,-,.,-,.,-,.
SMILES,Anesthetic bind,CBFb RUNX1 block,ClpP mod,Integrin act MD,Glioma ERSR ind,N370S GC mod
Cc1ccccc1Nc1c(-c2c[nH]c3ccccc23)nc2ccccn12,-,.,-,.,-,.
O=C(NCc1ccco1)/C(=C/C=C/c1ccccc1)NC(=O)c1ccco1,-,-,-,-,-,-
CC(C)(C)c1ccc(OCC(=O)O/N=C(\N)c2ccncc2)cc1,.,.,16µM,-,-,.
O=C(O)CCCCCNC(=O)CCn1nnc2ccccc2c1=O,-,-,-,-,-,-
O=C(COc1ccc2oc(-c3ccccc3)cc(=O)c2c1)NCc1ccco1,?,-,35µM,-,-,-
CO/N=C1\C[C@]2(C[C@@H]3C[C@H](C/C=C(/C)C[C@@H](C)/C=C\C=C4\CO[C@@H]5[C@@H](O)C(C)=C[C@@H](C(=O)O3)[C@]45O)O2)O[C@@H](/C(C)=C/C(C)C)[C@H]1C,.,.,.,.,-,.
Cn1cccc1-c1nc2ccccc2n1Cc1ccccc1,-,?,28µM,-,-,-
Cc1ccc(S(=O)(=O)Nc2ccccc2C(N)=O)cc1,-,-,-,-,-,-
CC(C)(C)n1ncc2c(=O)n(Cc3ccc([S+](=O)([O-])N4CCOCC4)cc3)cnc21,.,.,.,.,-,.
Cc1cc(Cl)ccc1NC(=O)CN1CCCC1,-,.,.,-,-,-

# Bioassay records deposited in PubChem BioAssay by National Center for Advancing Translational Sciences (NCATS).
